Test [1] in a line: qHTS for Activators of Parkin Expression: LOPAC Validation Assay (NLuc Reporter) (AID 720572; note: potency is the fitted concentration of half-maximal effect). The method in brief:
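Cells harboring the Parkin-promoter coincidence reporter were treated for 24 h at seven concentrations. NLuc output was measured sequentially after the FLuc channel and scaled between DMSO and positive control values.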
(In general: Quantitative high-throughput screening tests each substance at several concentrations.)

A short description of test [2]: qHTS for Activators of Parkin Expression: LOPAC Validation Assay (FLuc Reporter) (AID 720573; note: potency is the fitted concentration of half-maximal effect). The method in brief: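 Neuronal cell line stably expressing FLuc/NLuc coincidence reporter under the Parkin promoter, 1,500 cells/well, dosed 24 h after seeding in 7-point series for 24 h at 37 C. FLuc luminescence read; normalized to DMSO and positive control (100%).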

Test [3] has as its target T1, Hexokinase-4 (Homo sapiens) + Glucokinase regulatory protein (Homo sapiens) (UniProt P35557+Q14397). The test is described as follows: qHTS assay for inhibitors of recombinant human GCK-GKRP interaction: Diaphorase-coupled assay (AID 743205). The gist of the method: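 Compounds pre-incubated 20 min with substrate, then 10 nM GST-GCK with 10 nM FLAG-GKRP added. GCK activity coupled via G6PDH and diaphorase to resorufin (5 mM glucose, 0.4 mM ATP, 0.15 mM NADP+, pH 7.6), read kinetically over 30 minutes at Ex 525/Em 590 nm.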

For test [4], the target named is T1, Hexokinase-4 (Homo sapiens) + Glucokinase regulatory protein (Homo sapiens). The experiment in a line: qHTS assay for inhibitors of recombinant human GCK-GKRP interaction: ADP-Glo assay (AID 743206).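 Note: plate controls were DMSO plus enzyme for no effect and no enzyme for full effect.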 The gist of the method: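 Pin-transferred compounds meet a 15 nM GST-GCK/15 nM FLAG-GKRP/2 uM S6P mix (dispense concentrations). ATP is then added to 0.4 mM final with 5 mM glucose, and the reaction runs 60 min at room temperature. ADP is quantified luminescently.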

Test [5] has the same target. The test is described as follows: qHTS assay for inhibitors of recombinant human GCK-GKRP interaction: HTRF assay (AID 743207). Note: potency is the fitted concentration of half-maximal effect. The method in brief: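 HTRF binding of 5 nM GST-GCK and 5 nM FLAG-GKRP with 2 uM S6P in pH 7.1 Hepes buffer (MgCl2, KCl, DTT, Tween 20, BSA). Anti-FLAG XL665 and anti-GST donor added, 60 min at room temperature; 665/615 nm read, normalized to with- and without-GCK controls.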

Test [6] can be described thus: qHTS Assay for Identifying Gametocytocidal Compounds (AID 743244).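 For max response: % is set by controls: 0 for no effect and ±100 for the full control effect; actives lower the fluorescent signal which means gametocytes are killed.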 Note: potency is the fitted concentration of half-maximal effect. To be noted: P. falciparum 3D7 stage III-V gametocytes, alamarBlue, 72 h; max response: stronger effect = lower value. The method in brief:
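Viability read-out was resazurin reduction (alamarBlue, 24 h) measured at Ex 525/Em 598 nm. Beforehand, late-stage (III-V) 3D7 P. falciparum gametocytes at 20,000 cells/well were incubated with compound 72 h at 37C under 5% CO2.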

The nature of test [7]: qHTS assay for measurement of the activity of small molecule inhibitors on Zika virus induced Caspase-3 activity in human astrocytoma cells (AID 1224859). Note: potency is the fitted concentration of half-maximal effect. The method in brief:
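Luminescent caspase-3/7 read-out (30 min reagent, room temperature) in human SNB-19 cells infected 6 h with ZIKV (2 FFU/cell) after 1 h compound pre-incubation; Data were normalised to uninfected and infected wells.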

Several values for one entry are separate records, joined by “and”; a condition that tells them apart may be missing. Identical values can stand only once. Values without a mark were called inactive. Records with an inconclusive call do not appear. Activity calls are given as the source filed them. Calls come from the whole dose curve; as a rule, active = well fitted curve in the direction sought with a large enough effect; inconclusive = small, poorly fitted or top-dose-only effect, or another doubt; inactive = no such curve, though single readings can be large; an effect the other way counts as inactive or inconclusive.

T1 sequence (P35557 whole entry, looked up): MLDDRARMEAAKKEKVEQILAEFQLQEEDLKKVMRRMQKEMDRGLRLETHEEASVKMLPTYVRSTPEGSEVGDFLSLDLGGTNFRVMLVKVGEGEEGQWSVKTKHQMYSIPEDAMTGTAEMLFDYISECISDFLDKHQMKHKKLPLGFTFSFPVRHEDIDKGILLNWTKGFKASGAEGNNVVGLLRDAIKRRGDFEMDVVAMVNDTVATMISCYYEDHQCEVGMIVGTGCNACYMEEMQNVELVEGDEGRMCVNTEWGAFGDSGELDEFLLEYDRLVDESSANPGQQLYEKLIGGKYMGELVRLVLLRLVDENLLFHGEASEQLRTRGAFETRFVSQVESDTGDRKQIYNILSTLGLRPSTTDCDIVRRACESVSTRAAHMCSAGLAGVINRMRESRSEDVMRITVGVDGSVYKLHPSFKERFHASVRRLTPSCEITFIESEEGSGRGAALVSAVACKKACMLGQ
T1 sequence (Q14397 whole entry, looked up): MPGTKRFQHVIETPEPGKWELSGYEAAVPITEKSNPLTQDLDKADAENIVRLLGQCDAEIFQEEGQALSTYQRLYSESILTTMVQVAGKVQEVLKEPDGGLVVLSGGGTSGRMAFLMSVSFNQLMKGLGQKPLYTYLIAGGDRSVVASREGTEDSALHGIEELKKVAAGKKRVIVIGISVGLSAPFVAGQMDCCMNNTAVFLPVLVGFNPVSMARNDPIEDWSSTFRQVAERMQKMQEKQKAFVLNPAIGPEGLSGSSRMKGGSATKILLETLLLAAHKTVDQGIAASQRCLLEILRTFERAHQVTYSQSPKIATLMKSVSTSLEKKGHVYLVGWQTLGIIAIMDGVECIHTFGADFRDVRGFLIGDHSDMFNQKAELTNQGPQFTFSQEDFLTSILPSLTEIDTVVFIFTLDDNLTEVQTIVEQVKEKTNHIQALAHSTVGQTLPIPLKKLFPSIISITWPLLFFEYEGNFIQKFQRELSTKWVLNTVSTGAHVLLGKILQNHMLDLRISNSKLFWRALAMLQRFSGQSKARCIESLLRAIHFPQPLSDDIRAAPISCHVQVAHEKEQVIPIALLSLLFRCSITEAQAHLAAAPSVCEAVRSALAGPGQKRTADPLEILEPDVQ

In the case of `O=C(O)[C@@H]1C[C@H](C(=O)O)N1`, the Potency result in test [1], in test [2], in test [4], in test [5] and in test [7] was “inactive” in each case. Also, the result in test [3] was inactive. Further, the max response in test [6] is -2.93%.

With `Ic1ccc(N2CCN(Cc3c[nH]c4ncccc34)CC2)cc1`, the Potency result in test [1], in test [2], in test [4], in test [5] and in test [7] was “inactive” throughout. Besides, the outcome in test [3] was inactive. The max response in test [6] was 5.54%.

As to `CC(=O)SCC[N+](C)(C)C`, the Potency result in test [1], in test [2], in test [4], in test [5] and in test [7] was “inactive” each time. Moreover, the outcome in test [3] was inactive. Besides, the max response in test [6] was 9.88%.

In the case of `Nc1nc(Cl)nc2c1ncn2[C@@H]1O[C@H](CO)[C@@H](O)[C@H]1O`, the Potency entry in test [1], in test [2], in test [4], in test [5] and in test [7] was “inactive” throughout. Further, in test [3], the result was inactive. For the same molecule, in test [6], the max response was 6.66%.

In the case of `COc1ccc(NC(=O)/C=C/c2ccc(Cl)cc2)cc1`, the Potency result in test [1], in test [4] and in test [5] was “inactive” throughout. The Potency in test [2] is 1.03 µM (active); in test [7], 5.62 µM (active). Moreover, the result in test [3] was inactive. Also, the max response in test [6] is 30.8%.

In the case of `CO/N=C(\C(=O)N[C@@H]1C(=O)N2C(C(=O)O)=C(COC(C)=O)CS[C@H]12)c1csc(N)n1`, the Potency entry in test [1], in test [2], in test [4], in test [5] and in test [7] was “inactive” throughout. For the same molecule, in test [3], the result was inactive. Also, in test [6], the max response is 5.62%.

For the molecule `O=C(O)CC1CC(c2ccccc2)=NO1` (stereo unspecified), the Potency result in test [1], in test [2], in test [4], in test [5] and in test [7] was “inactive” throughout. In test [3], the result was inactive. For the same molecule, the max response in test [6] was -4.91%.

As for `OCC1O[C@H]([S-])[C@H](O)[C@@H](O)[C@@H]1O.[Au+]` (stereo partly specified), the Potency in test [1] was 16.4 µM (active); in test [5] it was 15.8 µM (active); in test [6] it was 2.82 µM (active). Moreover, the Potency entry in test [2], in test [4] and in test [7] was “inactive” in each case. Besides, the outcome in test [3] was inactive.

Take `C[N+]1(C)C2CC(OC(=O)[C@H](CO)c3ccccc3)CC1C1OC12` (stereo partly specified): the Potency result in test [1], in test [2], in test [4], in test [5] and in test [7] was “inactive” in each case. Also, the result in test [3] was inactive. For the same molecule, the max response in test [6] is -7.69% and 8.7%.

With `COc1cc(C(O)CO)ccc1OS(=O)(=O)O` (stereo unspecified), the Potency result in test [1], in test [2], in test [4], in test [5] and in test [7] was “inactive” throughout. The outcome in test [3] was inactive. For the same molecule, the max response in test [6] was 2.33%.

Consider `Nc1nc(SCc2ccc([N+](=O)[O-])cc2)c2ncn([C@@H]3O[C@H](CO)[C@@H](O)[C@H]3O)c2n1`, for which the Potency entry in test [1], in test [2], in test [4], in test [5] and in test [7] was “inactive” in each case. Further, the outcome in test [3] was inactive. The max response in test [6] was 22.6%.

On to `O=C(O)c1cc(=O)c2c(Cl)cc(Cl)cc2[nH]1`, for which the Potency result in test [1], in test [2], in test [4], in test [5] and in test [7] was “inactive” each time. Besides, the result in test [3] was inactive. Moreover, the max response in test [6] was 14.4%.

With `NCCNC(=O)c1ncsc1-c1cccc(F)c1`, the Potency entry in test [1], in test [2], in test [4], in test [5] and in test [7] was “inactive” in each case. For the same molecule, the result in test [3] was inactive. For the same molecule, in test [6], the max response is 3.56%.

Values taken from PubChem BioAssay (NCATS).
